Source: PubChem
Sa ugtP lethal – compounds lethal to S. aureus RN4220 ugtP deletion mutant; OD600 growth, 16 h; growth inhibition, % (no concentration beside the values); 330,000 tested, 0.54% active; AID 1259309; in the data active = growth inhibition above about 68%
PriA SSB inh – blocks PriA binding to SSB C-terminal tail | AlphaScreen SSBct-PriA binding, biotinylated peptide | inhibition, % at 33 µM | 430,000 tested, 0.6% active | AID 1272365; in the data active = inhibition mostly above about 37%, no sharp cut-off; inactive = mostly below about 20%
Mtb hypoxia rep – inhibitors of hypoxia-regulated fluorescent reporter in Mycobacterium tuberculosis; M. tuberculosis hypoxia-regulated fluorescent reporter, fluorescence; fluorescence inhibition, % (concentration not given with the values); 300,000 tested, 0.1% active; in the data active = fluorescence inhibition mostly above about 23%, no sharp cut-off; inactive = mostly below about 17%
RN4220 kill – S. aureus RN4220 growth inhibition; OD600, 16 h; inhibition, % (concentration not given with the values); 330,000 tested, 0.33% active; in the data active = inhibition above about 85%
PfHsp40 rescue – restores yeast growth despite PfHsp40 toxicity; 340,000 tested, 0.68% active; AID 504582; growth rescue, % at 12.5 µM; S. cerevisiae expressing PfHsp40, growth rescue, ATP luminescence; in the data active = growth rescue above about 28%, passing the limit was not always enough;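 also: yeast W303a lacking pdr1 and pdr3 grown in galactose medium; growth measured after three days at 30 °C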
DUSP3 inh – DUSP3 (human) phosphatase inhibition. 290,000 tested, 0.52% active. AID 1654. recombinant VHR phosphatase, pNPP absorbance. P51452. inhibition, % at 13.3 µM; in the data active = inhibition above about 50%
Target sequence (P51452 whole entry, looked up): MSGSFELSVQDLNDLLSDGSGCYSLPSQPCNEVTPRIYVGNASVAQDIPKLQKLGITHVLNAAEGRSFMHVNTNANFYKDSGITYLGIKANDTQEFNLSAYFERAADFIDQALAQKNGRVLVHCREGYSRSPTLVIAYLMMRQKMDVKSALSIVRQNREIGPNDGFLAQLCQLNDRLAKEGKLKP
A number is an active result; n = inactive; x = not tested or not shown; ! = a repeat was not active. Only some compounds are listed: those with a hit (about 1.8% of all), similar ones and a draw of the others.

SMILES	Sa ugtP lethal	PriA SSB inh	Mtb hypoxia rep	RN4220 kill	PfHsp40 rescue	DUSP3 inh
COc1ccccc1C(=O)NC(=S)Nc1cccc2cc(O)ccc12	n	42	n	n	n	n
CCN(CC)CCN(C(=O)c1ccc(C(=O)c2ccccc2)cc1)c1nc2c(OC)cccc2s1	n	37!	n	n	n	n
O=C(COc1ccc(Cl)cc1Cl)Nc1nnc(CS(=O)(=O)c2ccccc2)o1	x	n	x	x	x	x
COc1ccc(C=NNC(=O)c2ccc(Cn3cc(Br)c([N+](=O)[O-])n3)o2)c(OC)c1C	n	n	n	n	x	x
C=CCN(CC=C)C(=S)NC(=O)c1ccc(OC)cc1	n	n	n	n	n	n
COc1ccc(OC)c(Nc2nc(CC(=O)Nc3cccc(C)c3C)cs2)c1	x	24	x	x	x	x
Cc1nc(C)c(-c2ccc(=O)n(CCNC(=O)c3c(-c4ccccc4Cl)noc3C)n2)s1	x	37	x	x	x	x
Clc1ccc(-c2nnnn2-c2ccc(Cl)cc2)cc1	n	n	n	n	n	n
Cn1cc(S(=O)(=O)N2CCCN(C(=O)c3cc4ccccc4s3)CC2)cn1	x	n	x	x	x	x
Cc1cccc(-n2ccnc2SCC(=O)Nc2ccc3c(c2)OCCO3)c1C	x	49	x	x	x	x
COc1ccc(CNS(=O)(=O)c2ccc(-c3cc(C)no3)cc2)cc1	n	n	n	n	n	60
COC(=O)C1=C(NC(=O)c2ccccc2I)CCS1	x	51	x	x	x	x
Cc1cccc(NC(=S)NC2CCCC2)n1	n	n	n	n	113	n
Cc1ccc(NC(=O)C(C)Oc2cccc(Br)c2)c([N+](=O)[O-])c1 (configuration not stated)	x	49.0	x	x	x	x
CC(C)N(Cc1ccccc1)C(=S)NCc1ccccc1	n	n	n	n	n	n
c1ccc(-c2n[nH]c(-c3ccccn3)n2)cc1	n	42	x	n	n	n
CCC(C(=O)Nc1ccc2[nH]ncc2c1)c1ccccc1 (configuration not stated)	n	n	n	n	n	57
C=CCOCC(O)Cn1c(NCc2ccco2)nc2c1c(=O)[nH]c(=O)n2C (configuration not stated)	x	67	x	x	x	x
COc1ccc([N+](=O)[O-])cc1NC(=O)COC(C)=O	n	n	n	n	n	n
CC(=O)N1CCN(c2ccc(NC(=S)NC(=O)c3ccccc3)cc2)CC1	93.0	n	n	n	n	n
CCOC(=O)C1C2COc3ccccc3C2N2C(=O)N(c3ccc(C(F)(F)F)cc3)C(=O)[C@]12C (some centres not stated)	100!	x	n	101!	x	x
COc1ccccc1C(=O)NNC1=C(C(=O)C(F)(F)F)CCC1	99.0	n	n	100.6	n	n
Cc1ccc(NC(=O)CCN2C(=O)NC3(CCCC3)C2=O)cc1	n	n	n	n	n	x
Cn1ccc2cc(C(=O)Nc3nc(-c4ccccn4)cs3)ccc21	x	110	x	x	x	x
CCN1CCCC1CNC(=O)c1cc(N)ccc1OC (configuration not stated)	n	n	n	n	x	x
SMILES	Sa ugtP lethal	PriA SSB inh	Mtb hypoxia rep	RN4220 kill	PfHsp40 rescue	DUSP3 inh
O=C(c1ccc([N+](=O)[O-])c(CS(=O)(=O)c2ccc(Cl)cc2)c1)N1CCCC1	n	n	n	n	41	n
COc1ccc(OC)c(-c2cc(C(=O)NCCc3nc(-c4ccco4)cn3C)n(C)n2)c1	x	35	x	x	x	x
Cc1ccc(/C(O)=C/C(=O)C(=O)NNC(=O)C(O)(c2ccccc2)c2ccccc2)cc1	n	x	n	n	n	n
CCCCCCCCCCCCCCCC(O)C(N)CO (configuration not stated)	100	n	n	100	n	n
CC(=O)c1ccc(S(=O)(=O)NCCOc2ccc3c(c2)OCO3)cc1	x	n	x	x	x	x
COc1ccc(CNCc2ccc(F)cc2)c(OC)c1	n	n	n	n	n	n
O=C(Nc1nc(-c2ccccn2)cs1)c1ccc(C(F)(F)F)cc1	x	n	x	x	x	x
Nc1nc(CSc2nc3ccccc3s2)nc(N2CCOCC2)n1	n	n	n	n	n	53.0
CC(=O)c1ccc2c(c1)C1C=CCC1C(c1cc3c(cc1Br)OCO3)N2 (configuration not stated)	x	n	x	x	n	x
COc1ccc(C(=O)CSc2ncnc3c2nnn3C)cc1	x	n	x	x	x	x
O=C(N/N=C\c1c(Sc2ccccc2)nc2ccccn2c1=O)c1ccccc1O	x	n	x	x	x	x
O=C(NNC1=C(C(=O)C(F)(F)F)CCC1)c1ccc(Br)cc1	100.2	n	n	100.7	n	n
O=C1/C(=C/c2ccc([N+](=O)[O-])cc2)Oc2cc(O)ccc21	n	n	n	n	n	57
CC(=O)Nc1ccc(C(=O)NC(C)c2ccc(-n3ccnc3)cc2)cc1 (configuration not stated)	n	n	n	n	n	53
